Screens from PubChem BioAssay.
Only some compounds are listed: those with a hit (about 3.3% of all), similar ones and a draw of the others.
D3 ag: activates the human D3 dopamine receptor. P35462. D3R DiscoveRx beta-arrestin cells, luminescence, 90 min. max activation, %. 410,000 tested, 0.58% active; in the data active = max activation above about 30%; also: 0% is about no effect
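Agonist mode: compounds and dopamine controls were applied to plated cells for 90 min at 37 degrees C after an overnight attachment at 1500 cells/well. Luminescent read-out followed 30 - 60 minutes at room temperature with DiscoveRx detection reagent.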
PI4K2A inh: blocks human PI4K2A kinase activity; Q9BTU6; purified PI4K2A, ADP-Glo luminescence, 1 h; hits give low values; activity change, negative = inhibition, % at 76.9 µM; 420,000 tested, 0.13% active; in the data active = activity change below about -50%; inconclusive = mostly about -30% to -49%;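 also: -100% = wells without enzyme as full effect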
Target sequence (Q9BTU6 whole entry, looked up): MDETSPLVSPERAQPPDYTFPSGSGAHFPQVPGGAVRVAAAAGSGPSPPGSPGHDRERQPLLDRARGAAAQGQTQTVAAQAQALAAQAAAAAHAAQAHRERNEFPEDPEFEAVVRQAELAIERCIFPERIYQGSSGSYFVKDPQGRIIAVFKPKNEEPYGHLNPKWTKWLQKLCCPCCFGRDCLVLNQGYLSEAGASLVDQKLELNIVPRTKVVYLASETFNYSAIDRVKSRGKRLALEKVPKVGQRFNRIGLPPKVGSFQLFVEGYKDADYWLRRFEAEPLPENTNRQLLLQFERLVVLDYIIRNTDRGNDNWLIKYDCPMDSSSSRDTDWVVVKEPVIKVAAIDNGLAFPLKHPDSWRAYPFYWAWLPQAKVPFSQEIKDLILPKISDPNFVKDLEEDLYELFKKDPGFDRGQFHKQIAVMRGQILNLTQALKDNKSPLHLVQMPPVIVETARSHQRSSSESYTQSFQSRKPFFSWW
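ADP-Glo luminescence measured ADP generated by PI4K2A enzyme (4 ug/mL before mixing) with 1.2 mM PI substrate (pre-mix) and 300 microM ATP (pre-mix). Tris pH7.5 buffer with MgCl2, Triton X-100; 1 h reaction at ambient temperature.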
LDHA inh: LDHA (human) enzyme inhibition. purified LDHA, NADH/diaphorase-resazurin fluorescence; hits give low values. activity change, % (values are at about 110 or 230 µM). 480,000 tested, 0.15% active. AID 1347041; in the data active = activity change below about -30%; inconclusive = mostly about -25% to -30%;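 also: plate controls were DMSO wells for no effect and wells without enzyme for full effect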
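Human LDH5 at 2 nM final in Tris HCl pH 7.4 with 0.06 mM NADH and 0.2 mM pyruvate, reacted 5 minutes at room temperature. Remaining NADH coupled via diaphorase/resazurin; resorufin fluorescence read at 0 and 20 minutes, normalized to enzyme-free and DMSO wells.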
DRD3 antagonist: antagonists of human D3 dopamine receptor | P35462 | D3R cells, DiscoveRx beta-arrestin luminescence, antagonist mode; hits give low values | max response, negative = inhibition, % | 360,000 tested, 2.5% active; in the data active = max response below about -50%; inconclusive = no clear call, values can overlap the other calls; also: % is scaled to controls: 0 for no effect and ±100 for the full control effect
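Cells expressing the human receptor were seeded at 1500 cells/well, incubated overnight at 37 degrees C in 5% CO2, then exposed to library compounds with dopamine controls for 90 minutes at 37 degrees C before luminescent detection.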
PI5P4K alpha inh: PI5P4K alpha (human) kinase inhibition; P48426; PI5P4Kalpha enzyme, ADP-Glo luminescence, 60 min; hits give low values; max response, %; 330,000 tested, 1.2% active; AID 652105; active = max response of -50% or lower; inconclusive = between -30% and -50%; inactive = -30% or higher; also: value at the top dose of about 77 µM; % is scaled to controls: 0 for no effect and ±100 for the full control effect
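Single end-point luminescence (ADP-Glo) quantified ADP from PI5P4Kalpha turnover; ATP 5 microM final, 1 h at RT, 0.1% CHAPS and 0.28 mM EGTA in HEPES pH 7.4.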
* = called active by the depositor.

How did O=C(NCc1ccccc1CN1CCCC1)c1ccc(S(=O)(=O)Nc2ccccc2F)cc1 do in these assays?
D3 ag: -0.3; PI4K2A inh: 1.5; LDHA inh: 0.1; DRD3 antagonist: -5.7; PI5P4K alpha inh: 3.4

What do the screens show for `CCOC(=O)Cc1ccc(NC(=O)Nc2cccc(OCc3cc(=O)n4ccc(C)cc4n3)c2)cc1`?
LDHA inh: 9.2

Results for c1cc(-c2cn[nH]c2)ccn1 ?
LDHA inh: -2.0

Results for Cc1ccc([C@H]2C(C(=O)O)=CC[C@@H](c3ccc(C(C)C)cc3)N2S(=O)(=O)c2ccc(C)cc2)cc1 ?
D3 ag: -34.2; PI4K2A inh: 0.4; LDHA inh: -5.3; DRD3 antagonist: -63.8*; PI5P4K alpha inh: -19.3

How did Cc1oc(-c2ccccc2)nc1C(=O)N1CCN(C(=O)c2ccco2)CC1 do in these assays?
LDHA inh: 0.5

What do the screens show for `Cc1cc(C)nc(N/N=C/c2cccc(Cl)c2)n1`?
D3 ag: -0.9; PI4K2A inh: 1.7; LDHA inh: -9.0; DRD3 antagonist: -8.7; PI5P4K alpha inh: 0.1

How did CN(CCNC(=O)c1ccc(CS(=O)(=O)c2ccc(Br)cc2)o1)CCc1ccccc1 do in these assays?
D3 ag: -14.1; PI4K2A inh: 2.2; LDHA inh: -1.5; DRD3 antagonist: -54.7*; PI5P4K alpha inh: 3.4

What do the screens show for `Cc1ccc(C)c(S(=O)(=O)/N=C2\C=C(NS(=O)(=O)c3ccccc3)C(=O)c3ccccc32)c1`?
D3 ag: -5.4; PI4K2A inh: -13.8; LDHA inh: 8.1; DRD3 antagonist: inconclusive; PI5P4K alpha inh: -18.5

What do the screens show for `O=C(NCCC(=O)N1CCCCCCC1)c1ccc(Br)cc1`?
D3 ag: -9.3; PI4K2A inh: -1.5; LDHA inh: -0.5; DRD3 antagonist: -6.7; PI5P4K alpha inh: 5.2

How did COC(=O)CN1CCN(c2nc3c(c(=O)[nH]c(=O)n3C)n2CCC(C)C)CC1 do in these assays?
LDHA inh: 5.6

How did Cc1ccc(Nc2nc(N)nc(CN3CCN(Cc4ccc5c(c4)OCO5)CC3)n2)cc1Cl do in these assays?
D3 ag: -8.4; PI4K2A inh: 1.4; LDHA inh: -0.6; DRD3 antagonist: inconclusive; PI5P4K alpha inh: -2.1

How did Cc1ccc(NC(=S)C2=C(O)c3ccccc3N(C)S2(=O)=O)cc1 do in these assays?
D3 ag: -3.0; PI4K2A inh: -8.2; LDHA inh: -1.3; DRD3 antagonist: -72.7*; PI5P4K alpha inh: inconclusive

What do the screens show for `Clc1cccc(N2CCN(Cc3nnc(-c4ccccc4)o3)CC2)c1`?
D3 ag: 23.8; PI4K2A inh: 4.1; LDHA inh: -7.8; DRD3 antagonist: inconclusive; PI5P4K alpha inh: 18.6

What do the screens show for `COc1cc(/C=C2\SC(=Nc3ccc(Cl)c(C(=O)O)c3)NC2=O)c(Br)c(Br)c1O`?
D3 ag: 15.3; PI4K2A inh: -2.5; LDHA inh: -32.9*; DRD3 antagonist: 0.0; PI5P4K alpha inh: -106.2*

Results for CCOC(=O)N1CCN(C(=O)CSCC(=O)Nc2nc(-c3ccc(-c4ccccc4)cc3)cs2)CC1 ?
D3 ag: 55.8*; PI4K2A inh: -0.5; LDHA inh: -13.9; DRD3 antagonist: 137.4; PI5P4K alpha inh: 5.1

What do the screens show for `Cc1ccc(Cn2c(SCCC(=O)O)nc3c2c(=O)[nH]c(=O)n3C)cc1`?
LDHA inh: 4.9

Results for N=C(N)SCc1nc2ccccc2c(=O)n1-c1ccccc1Cl ?
D3 ag: -2.7; PI4K2A inh: 0.6; LDHA inh: -4.0; DRD3 antagonist: 18.7

What do the screens show for `CCOC(=O)C1CCN(CC(C)(C)NS(=O)(=O)c2ccc(C)cc2)CC1`?
D3 ag: -15.1; PI4K2A inh: -4.5; LDHA inh: -7.6; DRD3 antagonist: 9.7; PI5P4K alpha inh: 1.5

What do the screens show for `COc1ccc(C(CNC(=O)c2oc3cc(Br)ccc3c2C)N2CCCCC2)cc1` (stereo not given)?
D3 ag: -13.5; PI4K2A inh: -2.4; LDHA inh: -1.2; DRD3 antagonist: -86.5*; PI5P4K alpha inh: 0.6

How did CC1(C)CC(=O)C(N=Nc2cccc([N+](=O)[O-])c2)=C(O)C1 do in these assays?
D3 ag: -18.1; PI4K2A inh: -4.8; LDHA inh: -3.7; DRD3 antagonist: -67.2*; PI5P4K alpha inh: 5.7

How did CN(C)CCC(=O)c1ccc2c(c1)OCO2 do in these assays?
D3 ag: -2.0; PI4K2A inh: 22.4; LDHA inh: -10.8; DRD3 antagonist: -61.0*; PI5P4K alpha inh: -0.6

What do the screens show for `COc1cc(CNc2ccc(O)cc2)cc(Br)c1OCc1ccccc1F`?
D3 ag: 5.8; PI4K2A inh: -51.3*; LDHA inh: 32.2; DRD3 antagonist: 4.4; PI5P4K alpha inh: 0.8

What do the screens show for `O=S(=O)(c1ccc(Cl)cc1)N1CCC(N2CCCCCC2)CC1`?
D3 ag: -0.2; PI4K2A inh: 7.6; LDHA inh: -22.8; DRD3 antagonist: -66.8*; PI5P4K alpha inh: -0.1

What do the screens show for `Cc1oc(-c2ccccc2)nc1CC(=O)Nc1ccc(O)c2ccccc12`?
LDHA inh: 39.4

What do the screens show for `CN(C)S(=O)(=O)c1cccc(NC(=O)Cc2cc(Cl)c3c(c2)OCCCO3)c1`?
LDHA inh: 7.3
